Measurements taken from PubChem BioAssay (NCATS).
Inconclusive results are not listed. Activity calls are given as the source filed them. Unless noted, calls follow the shape of the dose curve; as a rule, active = well fitted curve in the direction sought with a large enough effect; inconclusive = small, poorly fitted or top-dose-only effect, or another doubt; inactive = no such curve, though single readings can be large; an effect the other way counts as inactive or inconclusive.

What was measured:
[1] = biological target: Glucocorticoid receptor (Homo sapiens) (UniProt P04150); assay: qHTS assay for small molecule agonists of glucocorticoid receptor signaling (AID 588532; active = well fitted curve in the direction sought with a large enough effect in the signal ratio, with a control signal flat; the % refers to the signal ratio;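 also: 100% = dexamethasone at 0.1 µM and 0% = DMSO only wells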); conditions: HeLa MMTV-bla, beta-lactamase ratio, agonist, 18 h; stronger effect = higher value; percent of dexamethasone control, DMSO zero
Glucocorticoid receptor (Homo sapiens), sequence (P04150 whole entry, looked up): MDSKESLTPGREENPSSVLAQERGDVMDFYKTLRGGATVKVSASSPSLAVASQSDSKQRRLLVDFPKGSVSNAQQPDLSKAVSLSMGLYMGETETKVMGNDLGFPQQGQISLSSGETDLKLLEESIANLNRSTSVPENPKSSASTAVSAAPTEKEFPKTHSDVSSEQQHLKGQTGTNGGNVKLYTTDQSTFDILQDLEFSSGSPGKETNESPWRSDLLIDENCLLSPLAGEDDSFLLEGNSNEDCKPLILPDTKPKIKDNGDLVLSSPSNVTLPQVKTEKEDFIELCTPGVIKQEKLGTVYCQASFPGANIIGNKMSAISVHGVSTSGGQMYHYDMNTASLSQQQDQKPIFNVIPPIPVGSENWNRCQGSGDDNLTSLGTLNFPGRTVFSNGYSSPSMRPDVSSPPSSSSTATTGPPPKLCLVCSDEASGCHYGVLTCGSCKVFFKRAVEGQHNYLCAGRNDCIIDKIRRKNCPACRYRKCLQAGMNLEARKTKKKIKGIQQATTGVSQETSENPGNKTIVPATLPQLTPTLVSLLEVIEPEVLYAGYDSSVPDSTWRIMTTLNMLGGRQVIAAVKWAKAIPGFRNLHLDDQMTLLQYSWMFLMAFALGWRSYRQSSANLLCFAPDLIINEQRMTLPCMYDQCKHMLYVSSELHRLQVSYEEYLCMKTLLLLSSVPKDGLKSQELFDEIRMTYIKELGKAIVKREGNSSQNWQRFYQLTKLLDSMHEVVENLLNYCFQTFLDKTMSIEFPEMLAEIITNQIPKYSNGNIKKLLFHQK
Outline: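 Quantitative HTS using CellSensor MMTV-bla HeLa cells in charcoal/dextran-treated serum; compounds tested up to 92 uM. After 18 h at 37 C, CCF4 dye reported reporter induction.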

[2] = qHTS assay for small molecule antagonists of peroxisome proliferator-activated receptor delta signaling (AID 588535); conditions: HEK293T PPARd-UAS-bla, beta-lactamase FRET ratio, 18 h; 460 nm channel;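 also: cells co-treated with a PPAR-delta agonist as stimulator during compound exposure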
Outline: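 Cell-based beta-lactamase assay in antagonist mode: 4000 HEK293T PPAR-delta-UAS-bla cells per well, 5 hr preincubation then 18 hr compound incubation at 37 C. IC50 obtained by Hill equation fitting.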

[3] = biological target: Peroxisome proliferator-activated receptor gamma (Homo sapiens) (UniProt P37231); assay: qHTS assay for small molecule agonists of peroxisome proliferator-activated receptor gamma signaling (AID 588536; active = well fitted curve in the direction sought with a large enough effect in the signal ratio, with a control signal flat, not every such curve was filed as active; the % refers to the signal ratio;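 also: 0% = DMSO basal wells and 100% = rosiglitazone at 2 µM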); conditions: HEK293 PPARg-UAS-bla, beta-lactamase ratio, 16 h, percent of rosiglitazone response, DMSO as zero; series mostly up to 76.7 µM
Peroxisome proliferator-activated receptor gamma (Homo sapiens), sequence (P37231 whole entry, looked up): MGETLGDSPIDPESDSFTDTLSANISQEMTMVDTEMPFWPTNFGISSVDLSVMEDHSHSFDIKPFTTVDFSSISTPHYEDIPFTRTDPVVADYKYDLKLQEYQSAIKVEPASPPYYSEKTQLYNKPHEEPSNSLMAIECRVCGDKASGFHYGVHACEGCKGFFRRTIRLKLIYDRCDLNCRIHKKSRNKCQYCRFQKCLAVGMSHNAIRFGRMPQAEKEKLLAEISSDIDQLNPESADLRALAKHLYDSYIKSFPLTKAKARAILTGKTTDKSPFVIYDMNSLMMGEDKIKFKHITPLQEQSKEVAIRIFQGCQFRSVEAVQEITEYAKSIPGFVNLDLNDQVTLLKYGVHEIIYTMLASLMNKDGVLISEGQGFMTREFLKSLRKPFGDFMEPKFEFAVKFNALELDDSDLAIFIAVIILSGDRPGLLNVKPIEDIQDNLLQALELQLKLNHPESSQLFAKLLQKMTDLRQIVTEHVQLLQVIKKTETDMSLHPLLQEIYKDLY
Outline: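 HEK293 UAS-bla reporter line, 1% charcoal/dextran FBS; titration, 16 h, 37 C; CCF4 loading 2 h RT; fluorescence 460/530 nm. Normalized to rosiglitazone 2 uM = 100%, DMSO = 0%.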

[4] = biological target: Peroxisome proliferator-activated receptor gamma (Homo sapiens) (UniProt P37231); assay: qHTS assay for small molecule antagonists of peroxisome proliferator-activated receptor gamma signaling (AID 588537; active = well fitted inhibition curve with a large enough effect in the signal ratio, with a control signal flat, not every such curve was filed as active; the % refers to the signal ratio;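 also: reporter cells co-stimulated with 50 nM rosiglitazone agonist during compound treatment; % of control where 0% means no effect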); conditions: HEK293 PPARg-UAS-bla, beta-lactamase ratio, antagonist mode; series mostly up to 76.8 µM
Outline: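 Inhibitors of agonist-stimulated UAS-bla reporter activity were sought in HEK293 cells; rosiglitazone (50 nM) defined full signal and DMSO baseline. Curves fitted to Hill model gave IC50 and efficacy.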

[5] = biological target: Vitamin D3 receptor (Homo sapiens) (UniProt P11473); assay: qHTS assay for small molecule agonists of vitamin D receptor signaling (AID 588543; calls by dose curve;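 also: 0% = DMSO basal and 100% = reference agonist control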); conditions: HEK293T VDR-UAS-bla, beta-lactamase ratio, 16 h; series mostly up to 76.8 µM
Vitamin D3 receptor (Homo sapiens), sequence (P11473 whole entry, looked up): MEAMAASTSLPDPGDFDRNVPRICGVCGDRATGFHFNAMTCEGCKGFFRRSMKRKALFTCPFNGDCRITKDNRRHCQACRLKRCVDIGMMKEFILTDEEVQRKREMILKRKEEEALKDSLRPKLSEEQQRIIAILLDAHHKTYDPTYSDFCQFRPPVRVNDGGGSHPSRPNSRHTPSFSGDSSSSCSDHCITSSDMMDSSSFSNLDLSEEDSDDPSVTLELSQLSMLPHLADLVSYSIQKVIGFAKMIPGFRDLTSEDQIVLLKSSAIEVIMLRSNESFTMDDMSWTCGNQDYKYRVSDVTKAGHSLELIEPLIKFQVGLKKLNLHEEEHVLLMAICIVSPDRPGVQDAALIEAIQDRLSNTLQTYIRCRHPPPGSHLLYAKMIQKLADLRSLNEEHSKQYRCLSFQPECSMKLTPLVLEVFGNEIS
Outline: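 β-lactamase reporter, VDR-UAS-bla HEK293T, agonist mode. Cells plated 5 h at 37 °C, compound titration 16 h at 37 °C, CCF4 dye 2 h RT, ratio 460/530 nm. Hill fit → EC50, efficacy vs 50 nM 1α,25-(OH)2D3.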

[6] = qHTS assay for small molecule agonists of retinoid X receptor alpha signaling (AID 588544; calls by dose curve;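 as to activation: 0% = DMSO basal wells and 100% = reference agonist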); conditions: HEK293T RXRa-UAS-bla, beta-lactamase reporter, 18 h; 530 nm emission
[7] = biological target: Retinoic acid receptor RXR-alpha (Homo sapiens) (UniProt P19793); assay: as above; conditions: HEK293T RXRa-UAS-bla, beta-lactamase reporter, 18 h; series mostly up to 76.7 µM
Retinoic acid receptor RXR-alpha (Homo sapiens), sequence (P19793 whole entry, looked up): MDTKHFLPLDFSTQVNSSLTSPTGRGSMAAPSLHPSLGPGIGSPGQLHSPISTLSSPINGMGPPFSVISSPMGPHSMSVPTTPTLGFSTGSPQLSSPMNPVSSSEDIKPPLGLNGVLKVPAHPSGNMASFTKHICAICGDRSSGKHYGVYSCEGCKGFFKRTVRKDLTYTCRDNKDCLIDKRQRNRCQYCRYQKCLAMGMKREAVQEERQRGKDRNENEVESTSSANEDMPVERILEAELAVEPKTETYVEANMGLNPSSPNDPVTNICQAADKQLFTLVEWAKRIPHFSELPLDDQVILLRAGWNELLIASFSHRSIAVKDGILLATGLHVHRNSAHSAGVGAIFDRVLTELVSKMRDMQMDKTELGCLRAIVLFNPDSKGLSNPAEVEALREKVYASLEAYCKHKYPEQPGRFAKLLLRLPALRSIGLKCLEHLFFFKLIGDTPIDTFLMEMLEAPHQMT

[8] = qHTS assay for small molecule antagonists of retinoid X receptor alpha signaling (AID 588546; active = well fitted inhibition curve with a large enough effect in the signal ratio, with a control signal flat, not every such curve was filed as active; the % refers to the signal ratio;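 also: cells stimulated with 9-cis-retinoic acid as agonist; % is scaled to controls: 0 for no effect and ±100 for the full control effect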); conditions: HEK293T RXRa-UAS-bla, beta-lactamase ratio, antagonist mode; measured here: W530 green channel, cytotoxicity proxy
Outline: (§1)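 Beta-lactamase reporter inhibition, read as CCF4 fluorescence ratio (ex 405, em 460/530 nm) after 2 h at RT. HEK293T UAS-bla cells, 2500/well, were stimulated with 9-cis-RA at 500 or 100 nM final alongside test compound for 18 h at 37 C.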

[9] = biological target: Retinoic acid receptor RXR-alpha (Homo sapiens) (UniProt P19793); assay: as above; conditions: HEK293T RXRa-UAS-bla, beta-lactamase ratio, antagonist mode
Outline: as §1

[10] = qHTS assay for small molecule activators of the p53 signaling pathway (AID 651743; active = well fitted activation curve with a large enough effect in the signal ratio, not every such curve was filed as active; the % refers to the signal ratio; also: % of control where 0% means no effect); conditions: HCT-116 p53RE-bla, beta-lactamase FRET ratio, 16 h; activation: stronger effect = higher value
Outline: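 Screen for p53 pathway agonists uses stably transfected p53RE-bla HCT-116 cells, 4,000 per well, treated 16 h at 37 C with compounds in DMSO.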

[11] = qHTS assay for environmental chemicals that activate the Aryl hydrocarbon Receptor (AhR) signaling pathway (AID 651777); conditions: 1A2-DRE human hepatoma cells, luciferase, 24 h; activation: stronger effect = higher value; also: % of control where 0% means no effect; nearly all actives have a fitted effect of over 15% in size
Outline: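 Luminescence read-out: One-Glo added for 30 min at RT after 24 hr compound treatment (37 C, 5% CO2) of human hepatoma cells expressing a DRE/CYP1A2 promoter–luciferase reporter; increased signal indicates AhR activation.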

[12] = biological target: Peroxisome proliferator-activated receptor alpha (Homo sapiens) (UniProt Q07869); assay: qHTS assay for small molecule agonists of the peroxisome proliferator-activated receptor alpha (PPARalpha) signaling pathway (AID 651778); conditions: PathHunter PPARalpha complementation, chemiluminescence, 6 h; max response: stronger effect = higher value; also: potency is read from the fitted curve at half-maximal effect; as to max response: % of control where 0% means no effect
Peroxisome proliferator-activated receptor alpha (Homo sapiens), sequence (Q07869 whole entry, looked up): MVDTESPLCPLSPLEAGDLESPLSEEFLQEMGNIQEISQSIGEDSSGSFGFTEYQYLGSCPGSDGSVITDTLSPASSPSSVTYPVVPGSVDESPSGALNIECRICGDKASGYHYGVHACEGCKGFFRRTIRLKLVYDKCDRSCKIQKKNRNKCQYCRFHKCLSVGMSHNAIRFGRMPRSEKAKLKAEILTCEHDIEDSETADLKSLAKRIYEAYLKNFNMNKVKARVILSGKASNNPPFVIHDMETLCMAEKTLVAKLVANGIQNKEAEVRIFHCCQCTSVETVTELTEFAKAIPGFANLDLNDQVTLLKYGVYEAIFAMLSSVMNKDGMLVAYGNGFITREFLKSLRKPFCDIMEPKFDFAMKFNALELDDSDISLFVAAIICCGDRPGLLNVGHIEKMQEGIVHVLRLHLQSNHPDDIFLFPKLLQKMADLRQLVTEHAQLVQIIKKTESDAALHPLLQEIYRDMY
Outline: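 Chemiluminescence from complemented enzyme reported PPARalpha activation in cells after 6 hr of compound treatment at 37 C. The detection reagent was incubated for 60 min at room temperature, and compounds were scored as agonists.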

[13] = qHTS assay for small molecule agonists of the antioxidant response element (ARE) signaling pathway measured by Nrf2-dependant transcriptional activity (AID 720636; active = well fitted curve in the direction sought with a large enough effect in the repeat runs; an effect the other way counts as inactive or inconclusive;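 also: HepG2 cells with an ARE-driven luciferase reporter; % of control where 0% means no effect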); conditions: ARE-luc HepG2, Nrf2 luciferase reporter, 16 h; series mostly up to 92.4 µM
Outline: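 HepG2 ARE-luc reporter line, 1% dialyzed FBS; 6 hr attachment at 37 C, compound pinned in, 16 hr at 37 C/5% CO2; ONE-Glo, 30 min RT, luminescence read.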

[14] = qHTS assay for small molecule agonists of the antioxidant response element (ARE) signaling pathway measured by Nrf2-dependant transcriptional activity - cell viability counter screen (AID 720653; active = well fitted curve in the direction sought with a large enough effect in the repeat runs; an effect the other way counts as inactive or inconclusive; also: % is scaled to controls: 0 for no effect and ±100 for the full control effect); conditions: ARE-bla HepG2 viability, CellTiter-Glo ATP luminescence, 16 h; max response: stronger effect = lower value
Outline: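 Cytotoxicity counter screen: intracellular ATP quantified by CellTiter-Glo luminescence in the same ARE-bla HepG2 plates, after 16 h compound exposure and a 2 h beta-lactamase substrate step.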

[15] = qHTS assay for cell viability of HEK293 cells (AID 743288); conditions: ATP luminescence (CellTiter-Glo), 18 h; max response: stronger effect = lower value; also: % is scaled to controls: 0 for no effect and ±100 for the full control effect; nearly all actives have a fitted effect of over 50% in size
Outline: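 Environmental chemicals tested in qHTS format against parental HEK293 cells; 18 h treatment, 37 C; read-out ATP luminescence (CellTiter-Glo), 30 min RT development.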

[16] = qHTS assay for cell viability of the p53RE-bla HCT-116 cell line (AID 743292); conditions: p53RE-bla HCT-116 viability, ATP luminescence, 16 h; series mostly up to 95 µM; also: % is scaled to controls: 0 for no effect and ±100 for the full control effect; nearly all actives have a fitted effect of over 55% in size
Outline: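 Luminescent ATP quantitation (CellTiter-Glo) served as the viability read-out; reagent was added after 16 h compound exposure at 37 C and read after 30 min at room temperature. Cells: p53RE-bla HCT-116, 4,000 per well.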

[17] = biological target: Nuclear receptor subfamily 1 group I member 2 (Rattus norvegicus) (UniProt Q9R1A7); assay: qHTS assay for small molecule activators of the rat pregnane X receptor (rPXR) signaling pathway (AID 651751; call rule not given here; also: 0% is about no effect); conditions: rPXR reporter cells, luciferase (One-Glo), 24 h
Nuclear receptor subfamily 1 group I member 2 (Rattus norvegicus), sequence (Q9R1A7 whole entry, looked up): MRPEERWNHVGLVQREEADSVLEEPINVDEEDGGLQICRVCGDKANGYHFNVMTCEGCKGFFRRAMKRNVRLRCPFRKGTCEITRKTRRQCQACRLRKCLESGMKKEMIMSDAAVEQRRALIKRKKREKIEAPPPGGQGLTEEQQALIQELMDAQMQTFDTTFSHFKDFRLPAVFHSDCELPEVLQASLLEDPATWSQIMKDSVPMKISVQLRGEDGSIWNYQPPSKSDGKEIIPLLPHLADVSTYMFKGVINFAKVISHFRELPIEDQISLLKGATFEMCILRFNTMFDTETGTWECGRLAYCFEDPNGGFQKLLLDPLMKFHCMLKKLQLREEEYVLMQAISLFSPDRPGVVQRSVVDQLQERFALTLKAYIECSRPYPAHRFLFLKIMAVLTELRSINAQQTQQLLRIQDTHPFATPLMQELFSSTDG

[18] = qHTS assay for small molecule activators of the human pregnane X receptor (PXR) signaling pathway (AID 720659; call rule not given here; also: 0% is about no effect); conditions: DPX-2 HepG2 CYP3A4-luciferase, 24 h; series mostly up to 92.3 µM
[19] = biological target: Vitamin D3 receptor (Homo sapiens) (UniProt P11473); assay: qHTS assay for small molecule antagonists of vitamin D receptor signaling (AID 588541; calls by dose curve;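 also: receptor activated by calcitriol during compound treatment; % is scaled to controls: 0 for no effect and ±100 for the full control effect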); conditions: HEK293T VDR-UAS-bla, beta-lactamase ratio, antagonist mode; series mostly up to 76.7 µM
Outline: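 Antagonist-mode beta-lactamase reporter assay: HEK293T VDR-UAS-bla cells were exposed to titrated compound alongside 1-alpha,25-dihydroxyvitamin D3 at 3 nM final for 16 h. Values were normalized to the 50 nM agonist control and DMSO basal, with IC50 and efficacy from Hill equation fits.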

[20] = biological target: Thyroid hormone receptor beta (Homo sapiens) (UniProt P10828); assay: qHTS assay for small molecule agonists of thyroid hormone receptor beta signaling (AID 588545; calls by dose curve;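 also: 0% = DMSO only and 100% = 10 nM T3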); conditions: TR-UAS-bla GripTite HEK 293, beta-lactamase ratio, agonist mode, 18 h; series mostly up to 76.7 µM
Thyroid hormone receptor beta (Homo sapiens), sequence (P10828 whole entry, looked up): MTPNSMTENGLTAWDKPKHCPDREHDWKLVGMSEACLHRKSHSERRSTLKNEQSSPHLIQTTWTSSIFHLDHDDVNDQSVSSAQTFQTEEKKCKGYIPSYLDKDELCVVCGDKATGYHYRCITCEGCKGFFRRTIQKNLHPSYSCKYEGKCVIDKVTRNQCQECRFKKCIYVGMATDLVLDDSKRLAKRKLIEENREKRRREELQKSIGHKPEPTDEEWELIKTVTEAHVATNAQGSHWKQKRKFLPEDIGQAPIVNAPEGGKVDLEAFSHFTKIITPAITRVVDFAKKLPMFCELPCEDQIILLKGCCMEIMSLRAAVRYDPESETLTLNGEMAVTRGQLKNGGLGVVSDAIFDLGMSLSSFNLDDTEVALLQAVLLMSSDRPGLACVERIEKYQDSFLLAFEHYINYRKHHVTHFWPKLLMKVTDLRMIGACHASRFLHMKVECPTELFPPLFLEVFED
Outline: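 TR-UAS-bla GripTite HEK 293 cells (2500/well, medium with 2% charcoal/dextran FBS) were treated in agonist mode for 18 h at 37 C, titrated. Beta-lactamase was read by CCF4 ratio after 2 h; normalized to 10 nM T3 (100%) and DMSO, Hill-fitted for EC50 and efficacy.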

Cc1ccc2c(c1)C(=O)OC2=O
-9.63%: max response [8]
inactive: activation [1] -1.62% | outcome [3] | Potency [4] | outcome [5] | Potency [7] | max response [9] -14.4% | activation [10] -6.05% | activation [11] 2.38% | max response [12] -2.31% | Potency [13] | max response [14] -8.54% | max response [15] -7.63% | Potency [16] | max response [17] 0.0212% | outcome [18]
-13.4%: max response [6]
33.6%: max response [2]

CCCCCCC(O)CCCCCCCCCCC(=O)OC (centres undefined)
18.1%: max response [2]
-11.4%: max response [6]
active: Potency [12] 20 µM
inactive: activation [1] -20.2% | Potency [19] | outcome [5] | Potency [7] | Potency [20] | activation [10] 0.349% | Potency [13] | max response [14] 9.9% | max response [15] -0.436% | Potency [16] | max response [17] -2.07% | outcome [18]

CC(C)C(=O)OC(=O)C(C)C
-11.3%: max response [6]
-12.1%: max response [8]
1.13%: max response [2]
inactive: activation [1] -15% | Potency [19] | outcome [5] | Potency [7] | Potency [20] | max response [9] -4.54% | activation [10] -7.19% | max response [12] -0.54% | Potency [13] | max response [14] -7.37% | max response [15] -4.79% | Potency [16] | max response [17] -1.65%

CCCCCCCCCCCCN
-18.4%: max response [2]
7.66%: max response [6]
-2.37%: max response [8]
inactive: activation [1] -4.12% | outcome [3] | Potency [4] | Potency [7] | Potency [20] | max response [9] 5.24% | activation [10] -7.19% | activation [11] -1.22% | max response [12] -0.939% | Potency [13] | max response [14] -1.6% | max response [15] -1.85% | Potency [16] | max response [17] 0.146% | outcome [18]

COC(=O)c1ccc(I)cc1S(=O)(=O)NC(=O)Nc1nc(C)nc(OC)n1
-4.15%: max response [8]
inactive: outcome [3] | Potency [4] | Potency [19] | outcome [5] | Potency [7] | Potency [20] | max response [9] -12.1% | activation [11] 2.67% | max response [12] -0.424% | Potency [13] | max response [14] -4.44% | max response [15] -13.7% | Potency [16] | max response [17] 3.28% | outcome [18]
-6.12%: max response [6]
